BL2 CD40 inh: inhibitors of CD40-induced NF-kB signaling, primary screen, BL2 cells, luciferase reporter, single point | CD40L-induced, 4 h | AID 1053188, 2014 | inhibition, % at 10 µM | hit rate 0.94% among 83,000;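 active = mean inhibition of at least 50% with a set share of replicates also reaching that level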
Numbers stand for hits; [ ] = another dose, or the depositor's remark. This is one part of a sample in which hits are shown more often than they occur.

Results for N#C[C@H]1[C@H](c2ccccc2)[C@@H](CO)N1C(=O)c1ccc2c(c1)OCO2 ?
BL2 CD40 inh: inactive

Results for Cc1cccc(-c2ccc([C@@H]3[C@@H](CO)N4CCCCN(S(=O)(=O)c5ccccc5F)C[C@H]34)cc2)c1 ?
BL2 CD40 inh: 71.1[25 µM]

Results for COc1ccc(NC(=O)O/N=C/c2c(C)nn(C(C)(C)C)c2C)cc1 ?
BL2 CD40 inh: 64.0

Results for C[C@@H]1CN([C@@H](C)CO)C(=O)c2c(c3ccccc3n2C)-c2ccccc2CO[C@@H]1CN(C)Cc1ccccc1 ?
BL2 CD40 inh: inactive

What do the screens show for `COCCNC(=O)C[C@H]1CC[C@H]2[C@@H](COC[C@@H](O)CN2S(=O)(=O)c2ccccc2F)O1`?
BL2 CD40 inh: inactive

How did C/C=C/c1ccc([C@H]2[C@@H](CNC(C)=O)N(C(=O)Cc3ccncc3)[C@H]2CO)cc1 do in these assays?
BL2 CD40 inh: inactive

Results for Cc1ccc(S(=O)c2ccc([N+](=O)[O-])c3nonc23)cc1 (centres undefined) ?
BL2 CD40 inh: 87

Results for COc1ccc2c3c([nH]c2c1)[C@@H](CO)N(C)CC31CCN(C(=O)c2ccccc2F)CC1 ?
BL2 CD40 inh: inactive

Results for N#C[C@H]1[C@@H](c2ccc(C#Cc3ccc(F)cc3)cc2)[C@H](CO)N1C(=O)Nc1ccc(F)cc1 ?
BL2 CD40 inh: inactive

How did COCC(=O)N1CCC2(CC1)CN(C(=O)c1ccccn1)[C@@H](CO)c1c2c2ccc(OC)cc2n1C do in these assays?
BL2 CD40 inh: inactive

What do the screens show for `c1ccc(-c2ccccn2)nc1`?
BL2 CD40 inh: inactive

What do the screens show for `O=C(c1cc(-c2ccc3c(c2)OCO3)on1)N1CCCCC1`?
BL2 CD40 inh: 54

Results for O=C(Cc1ccncc1)Nc1ccc2c(c1)[C@@H]1C[C@@H](CC(=O)N3CCc4ccccc4C3)O[C@@H](CO)[C@@H]1O2 ?
BL2 CD40 inh: inactive

Results for CCOC(=O)c1cc2c(ccn2C)n1Cc1ccc(C#N)cc1 ?
BL2 CD40 inh: 54.9

Results for C/C=C/c1ccc([C@@H]2[C@@H](CO)N(C(C)=O)[C@@H]2CN(C)C(=O)CN(C)C)cc1 ?
BL2 CD40 inh: inactive

What do the screens show for `O=C(NC1CCC1)[C@@H]1[C@@H](CO)[C@@H]2Cn3c(cccc3=O)[C@@H]2N1CC1CCOCC1`?
BL2 CD40 inh: inactive

Results for CCc1cc2c(=O)c(-c3ccc4c(c3)OCCO4)coc2c(CN2CCCCC2C)c1O (centres undefined) ?
BL2 CD40 inh: 32

What do the screens show for `COc1ccc(OCC(=O)OCC(=O)NCc2ccco2)cc1`?
BL2 CD40 inh: inactive

How did O=C(c1ccc([N+](=O)[O-])o1)N1CCN(c2nc3ccc(F)cc3s2)CC1 do in these assays?
BL2 CD40 inh: 32

What do the screens show for `CC(=O)c1ccc(N2CCN(C(=O)Cc3cccs3)CC2)cc1`?
BL2 CD40 inh: inactive

What do the screens show for `C[C@@H]1CN([C@H](C)CO)C(=O)Cc2cc(NS(=O)(=O)c3ccc(F)cc3)ccc2O[C@@H]1CN(C)Cc1ccc(C(F)(F)F)cc1`?
BL2 CD40 inh: inactive

Results for CCN1CCN(C(=O)CN(C)S(=O)(=O)c2ccc(Cl)cc2)CC1 ?
BL2 CD40 inh: inactive

Results for Cc1cc(C)nc(NC(=O)CN2C(=O)c3ccccc3S2(=O)=O)n1 ?
BL2 CD40 inh: inactive

What do the screens show for `C(=NN=C1c2ccccc2-c2ccccc21)c1c[nH]c2ccccc12`?
BL2 CD40 inh: inactive

How did CC(/C=C1\SC(=O)N(CCCC(=O)O)C1=O)=C\c1ccccc1 do in these assays?
BL2 CD40 inh: 48

Results for COc1ccccc1C(=O)N1C[C@H]2[C@@H](c3ccccc31)[C@@H](CO)N2Cc1ccc(F)cc1 ?
BL2 CD40 inh: inactive

What do the screens show for `CNC[C@H]1Oc2ccc(NC(C)=O)cc2CC(=O)N(C)C[C@@H]1C`?
BL2 CD40 inh: inactive

Results for NCC[C@@H]1CC[C@@H](NS(=O)(=O)c2ccc(Cl)cc2)[C@@H](CO)O1 ?
BL2 CD40 inh: inactive

How did COc1ccc2oc(-c3ccncc3)cc(=O)c2c1 do in these assays?
BL2 CD40 inh: inactive

Results for Cc1ccc(-c2ccccc2[C@@H]2[C@@H](C#N)N(C(=O)Cc3cccnc3)[C@@H]2CO)cc1 ?
BL2 CD40 inh: inactive

How did CCCNC(=O)C[C@@H]1C[C@H]2c3cc(NC(=O)COC)ccc3O[C@H]2[C@H](CO)O1 do in these assays?
BL2 CD40 inh: inactive

Results for O=C(NC1=NCCS1)c1ccc(N2CCCC2=O)cc1 ?
BL2 CD40 inh: inactive

What do the screens show for `Cc1nc(-c2ccc(F)cc2)c(CC(=O)N(C)CC(=O)Nc2ccccc2Br)s1`?
BL2 CD40 inh: inactive

How did COc1ccccc1NC(=O)N1C[C@@H]2[C@H](c3ccccc31)[C@@H](CO)N2C(=O)C1CC1 do in these assays?
BL2 CD40 inh: inactive

Results for COc1ccc(CCNC(=O)COC(=O)c2cccs2)cc1 ?
BL2 CD40 inh: inactive

Results for CO[C@H](CN(C)Cc1cc(F)ccc1F)[C@@H](C)CN([C@@H](C)CO)S(=O)(=O)c1ccc(F)cc1 ?
BL2 CD40 inh: inactive

Results for C[C@@H]1CN([C@H](C)CO)C(=O)c2ccccc2-c2ccccc2CO[C@@H]1CN(C)Cc1ccc(-c2ccccc2)cc1 ?
BL2 CD40 inh: inactive

How did O=C(CC(F)(F)F)N1C[C@H]2[C@@H](c3ccccc31)[C@H](CO)N2C(=O)C1CCCC1 do in these assays?
BL2 CD40 inh: inactive

What do the screens show for `C=CC(=O)N1C/C(=C/c2ccc(Cl)cc2)C(=O)/C(=C\c2ccc(Cl)cc2)C1`?
BL2 CD40 inh: 92.8

What do the screens show for `COc1ccc(NC(=O)N(C)C[C@@H]2OCc3ccccc3-c3ccccc3C(=O)N([C@H](C)CO)C[C@@H]2C)cc1`?
BL2 CD40 inh: inactive

How did Cc1noc(C)c1NC(=O)N1C[C@@H](O)COC[C@@H]2O[C@H](CC(=O)N[C@H]3CCN(Cc4ccccc4)C3)CC[C@H]21 do in these assays?
BL2 CD40 inh: inactive

What do the screens show for `C[C@@H]1CN([C@H](C)CO)C(=O)c2cc(NS(=O)(=O)c3ccc(F)cc3)ccc2O[C@@H]1CN(C)C(=O)Nc1ccccc1`?
BL2 CD40 inh: inactive

What do the screens show for `C[C@H]1CN([C@@H](C)CO)C(=O)Cc2cc(NS(=O)(=O)c3ccc(F)cc3)ccc2O[C@@H]1CN(C)Cc1ccncc1`?
BL2 CD40 inh: inactive

Results for CCc1csc(N2[C@@H](C#N)[C@@H](c3ccc(C#Cc4ccc(F)cc4)cc3)[C@@H]2CO)n1 ?
BL2 CD40 inh: inactive

Results for c1cc2c(cc1C1CCCCC1)c1c3n2CCNC3CCC1 (centres undefined) ?
BL2 CD40 inh: inactive

What do the screens show for `COc1ccc(-c2ccc3c(c2)[C@H]2[C@H](CCN2C(=O)C2CCOCC2)[C@@H](CO)N3C)cc1`?
BL2 CD40 inh: inactive

What do the screens show for `O=C(C1CCCCC1)N1C[C@H]2[C@@H](c3ccccc31)[C@H](CO)N2CC1CCOCC1`?
BL2 CD40 inh: inactive

How did CC1(C)C(=O)N=C2c3ccccc3C(=O)C(=O)C21 (centres undefined) do in these assays?
BL2 CD40 inh: 91[25 µM]

How did CN1CCN(C(=O)C[C@@H]2CC[C@@H]3[C@H](COC[C@H](O)CN3C(=O)Nc3ccc4c(c3)OCO4)O2)CC1 do in these assays?
BL2 CD40 inh: inactive

Results for O=C(CN1C(=O)c2ccccc2S1(=O)=O)c1ccc2c(c1)OCCO2 ?
BL2 CD40 inh: 95

What do the screens show for `COC(=O)[C@H](C)NC(=O)Nc1ccc(S(N)(=O)=O)cc1`?
BL2 CD40 inh: inactive

How did c1ccc(-c2noc(-c3ccncc3)n2)nc1 do in these assays?
BL2 CD40 inh: inactive

Screening results deposited in PubChem BioAssay by Broad Institute.
